Experimental data reported in PubChem BioAssay.
For part of these data: Potency and affinity values are given separately. Calls of active or inactive are those of the source.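 The calls were made as follows, unless noted: active = membrane potential signal rise above negative control mean plus 3 SD in both duplicates, also active in the earlier TRPC4 screen; inactive = the rest.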

Key:
[1] = system: TRPC4 beta (transient receptor potential cation channel C4), mouse; assay: activators of mouse TRPC4 channel, confirmation, cell-based, Fluo4 calcium, HEK293 TRPC4beta/mu-opioid, duplicates, 10 µM (AID 2426;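 active = fluorescence ratio normalized to control raised more than 50% in primary screen plus both repeat runs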;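 as to activation: percent rise of integrated ratio over buffer wells lacking compound which define 0%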); conditions: Fluo4 calcium fluorescence, at 10 µM; stronger effect = higher value
[2] = system: transient receptor potential cation channel C4 beta (TRPC4), mouse; assay: activators of mouse TRPC4 channel, confirmation, cell-based, second round, Fluo4, HEK293 TRPC4beta/mu-opioid, 1 µM (AID 2461;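 active = primary screen active and over 50% activation in each of two duplicate runs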;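 as to activation: 0% = wells without test compound as baseline of integrated fluorescence ratio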); conditions: Fluo4 calcium fluorescence, at 1 µM; stronger effect = higher value
[3] = system: TRPC4 (transient receptor potential cation channel C4 beta), mouse; assay: positive allosteric modulators of mouse TRPC4, confirmation, cell-based, second round, Fluo-4, HEK293 TRPC4beta/mu-opioid, 1 µM (AID 2554;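 active = primary screen hit whose fluorescence ratio, in both repeats, exceeds the weak agonist control mean by 3 SD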); conditions: DAMGO EC20, Fluo-4 calcium flux, at 1 µM; stronger effect = higher value
[4] = system: TRPC4 beta (transient receptor potential cation channel C4), mouse; assay: positive allosteric modulators of mouse TRPC4, confirmation, cell-based, Fluo-4, HEK293 TRPC4beta/mu-opioid (AID 2555;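 active = primary screen hit whose calcium fluorescence ratio, in both repeats, exceeds the weak agonist control mean by 3 SD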); conditions: DAMGO EC20, Fluo-4 calcium flux, at 10 µM; stronger effect = higher value
[5] = biological target: Short transient receptor potential channel 4 (Mus musculus) (UniProt Q9QUQ5); assay: inhibitors of mouse TRPC4 channel, confirmation, cell-based, Fluo4, HEK293 TRPC4beta/mu-opioid (AID 2636;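 active = calcium signal cut by more than 3 SD below the full-agonist control yet still positive, in both repeats and the earlier primary screen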); conditions: DAMGO, Fluo4 calcium flux, at 10 µM; stronger effect = higher value
[6] = biological target: Short transient receptor potential channel 4 (Mus musculus) (UniProt Q9QUQ5); assay: inhibitors of mouse TRPC4 channel, confirmation, cell-based, second round, Fluo4, HEK293 TRPC4beta/mu-opioid, 1 µM (AID 2637;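 active = calcium signal ratio cut to more than 3 SD under the fully stimulated control mean yet still positive, in both repeats and the primary screen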); conditions: Fluo4 calcium flux, DAMGO, at 1 µM; stronger effect = higher value
[7] = biological target: Short transient receptor potential channel 4 (Mus musculus) (UniProt Q9QUQ5); assay: TRPC4 positive allosteric modulators, dose response, cell-based, HEK293 TRPC4/mu-opioid, Fluo-4 calcium, EC20 DAMGO (AID 434941;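 active = earlier screen potentiator hit that boosts the TRPC4 ion channel at some dose, with a dose response; inactive = no potentiation, no dose response, or not a prior hit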;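 also: calcium entry triggered by an EC20 dose of DAMGO at the co-expressed mu-opioid receptor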)
[8] = biological target: Short transient receptor potential channel 4 (Mus musculus) (UniProt Q9QUQ5); assay: mouse TRPC4 channel inhibitors, dose response, cell-based, HEK293 TRPC4/mu-opioid, Fluo-4 calcium (AID 434942;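 active = primary screen inhibitor hit that blocks the TRPC4 channel at some tested dose, yielding a dose curve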)
[9] = biological target: Short transient receptor potential channel 6 (Mus musculus) (UniProt Q61143); assay: inhibition of mouse TRPC6 channel, confirmation, selectivity assay for TRPC4 inhibitor project, cell-based, HEK293, membrane potential dye, duplicate (AID 434948;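 active = active in primary screen and both duplicates, each dropping signal beyond three positive-control SD with fluorescence still positive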); conditions: HEK293 TRPC6, membrane potential dye fluorescence, at 10 µM, stimulated with maximal-effect acetylcholine; stronger effect = higher value
[10] = biological target: Short transient receptor potential channel 6 (Mus musculus) (UniProt Q61143); assay: activation of mouse TRPC6 channel, confirmation, selectivity assay for TRPC4 activator project, cell-based, HEK293, membrane potential dye, duplicate (AID 434950); conditions: HEK293 TRPC6, membrane potential fluorescence, at 10 µM; stronger effect = higher value;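 as to activation: 0% = buffer only wells and 100% = acetylcholine maximal-effect wells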
[11] = biological target: Short transient receptor potential channel 6 (Mus musculus) (UniProt Q61143); assay: TRPC6 potentiation by TRPC4 potentiator hits, confirmation, selectivity assay for TRPC4 potentiator project, HEK293 cells, membrane potential dye, duplicate (AID 434952;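 active = compound raising the membrane signal above positive-control mean plus 3 SD in both repeats, and a primary screen hit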); conditions: HEK293 TRPC6, membrane potential dye fluorescence, at 10 µM, maximal acetylcholine added after compound; stronger effect = higher value
[12] = biological target: Short transient receptor potential channel 4 (Mus musculus) (UniProt Q9QUQ5); assay: calcium flux activators in TRPC4/5HT1a cells, counter-screen for TRPC4 activator project, cell-based, second counter screen, HEK293 TRPC4/5HT1a, Fluo-4 (AID 434977;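 active = calcium signal rise above buffer-control mean plus 5 SD in both duplicates, and also a hit in the primary screen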;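 as to activation: plate controls were assay buffer for no effect and maximal serotonin response for full effect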); conditions: Fluo-4 calcium flux, at 10 µM; stronger effect = higher value
[13] = calcium flux inhibitors in TRPC4/5HT1a cells, confirmation, counter-screen for TRPC4 inhibitor project, cell-based, second counter screen, HEK293 TRPC4/5HT1a, Fluo-4 (AID 434978;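 active = primary screen active whose calcium signal fell more than 3 SD beyond the full-serotonin control mean in both duplicate plates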;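 also: serotonin given first at submaximal then at maximal dose after compound preincubation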); conditions: Fluo-4 calcium flux, at 10 µM, serotonin added to trigger calcium flux; stronger effect = higher value
[14] = system: TRPC4 (mouse), co-expressed with 5HT1a in HEK293; assay: calcium flux potentiators in TRPC4/5HT1a cells, confirmation, counter-screen for TRPC4 potentiator project, cell-based, second counter screen, HEK293 TRPC4/5HT1a, Fluo-4 (AID 434979;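 active = signal rise over 3 SD above mean of control wells given weak agonist, in both repeats and first screen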); conditions: Fluo-4 calcium flux, at 10 µM, serotonin added at its EC20 dose; stronger effect = higher value
[15] = calcium flux activation in mu-opioid HEK293 cells, confirmation, counter-screen for TRPC4 activator project, cell-based, HEK293 mu-opioid receptor line (AID 449723;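 active = hit in primary screen, with calcium signal over 5 SD above buffer well mean in both duplicates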;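 also: counter screen cells carry the mu-opioid receptor alone and lack TRPC4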); conditions: Fluo-4 calcium fluorescence, at 10 µM; stronger effect = higher value
[16] = calcium flux enhancement in mu-opioid HEK293 cells, confirmation, counter-screen for TRPC4 allosteric potentiator project, cell-based, HEK293 mu-opioid receptor line (AID 449724;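 active = calcium signal rise more than 3 SD above the low-dose agonist control mean, in both duplicate plates and the primary screen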); conditions: Fluo-4 calcium flux, at 10 µM, compound added before EC20 DAMGO stimulus; stronger effect = higher value

Measured: activation

Short transient receptor potential channel 4 (Mus musculus), sequence (Q9QUQ5 whole entry, looked up): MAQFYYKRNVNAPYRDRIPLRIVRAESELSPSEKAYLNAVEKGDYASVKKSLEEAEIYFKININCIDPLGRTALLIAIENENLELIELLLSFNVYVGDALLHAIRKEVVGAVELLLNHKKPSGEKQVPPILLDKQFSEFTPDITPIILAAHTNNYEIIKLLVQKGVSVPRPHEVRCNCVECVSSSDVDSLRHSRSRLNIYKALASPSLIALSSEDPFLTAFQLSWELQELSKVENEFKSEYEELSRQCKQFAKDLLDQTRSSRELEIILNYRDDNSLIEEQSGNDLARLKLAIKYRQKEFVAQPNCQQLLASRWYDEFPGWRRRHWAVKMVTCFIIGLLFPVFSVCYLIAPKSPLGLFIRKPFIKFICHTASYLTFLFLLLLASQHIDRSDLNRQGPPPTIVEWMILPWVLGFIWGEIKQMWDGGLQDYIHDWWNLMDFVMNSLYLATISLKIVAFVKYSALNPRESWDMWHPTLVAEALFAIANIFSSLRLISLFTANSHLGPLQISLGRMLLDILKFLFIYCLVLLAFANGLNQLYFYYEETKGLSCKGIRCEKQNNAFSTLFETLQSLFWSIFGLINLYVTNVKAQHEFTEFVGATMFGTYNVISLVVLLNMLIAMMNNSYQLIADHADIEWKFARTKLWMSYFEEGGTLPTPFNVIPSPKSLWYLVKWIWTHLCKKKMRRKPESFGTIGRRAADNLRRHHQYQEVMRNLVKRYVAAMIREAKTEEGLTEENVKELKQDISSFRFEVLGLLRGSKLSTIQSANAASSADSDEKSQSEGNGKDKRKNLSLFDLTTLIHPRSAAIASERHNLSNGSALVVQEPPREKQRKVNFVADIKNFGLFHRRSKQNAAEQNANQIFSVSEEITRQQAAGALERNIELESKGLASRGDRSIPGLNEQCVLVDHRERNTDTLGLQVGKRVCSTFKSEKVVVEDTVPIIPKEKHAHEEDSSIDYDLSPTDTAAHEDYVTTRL
Short transient receptor potential channel 6 (Mus musculus), sequence (Q61143 whole entry, looked up): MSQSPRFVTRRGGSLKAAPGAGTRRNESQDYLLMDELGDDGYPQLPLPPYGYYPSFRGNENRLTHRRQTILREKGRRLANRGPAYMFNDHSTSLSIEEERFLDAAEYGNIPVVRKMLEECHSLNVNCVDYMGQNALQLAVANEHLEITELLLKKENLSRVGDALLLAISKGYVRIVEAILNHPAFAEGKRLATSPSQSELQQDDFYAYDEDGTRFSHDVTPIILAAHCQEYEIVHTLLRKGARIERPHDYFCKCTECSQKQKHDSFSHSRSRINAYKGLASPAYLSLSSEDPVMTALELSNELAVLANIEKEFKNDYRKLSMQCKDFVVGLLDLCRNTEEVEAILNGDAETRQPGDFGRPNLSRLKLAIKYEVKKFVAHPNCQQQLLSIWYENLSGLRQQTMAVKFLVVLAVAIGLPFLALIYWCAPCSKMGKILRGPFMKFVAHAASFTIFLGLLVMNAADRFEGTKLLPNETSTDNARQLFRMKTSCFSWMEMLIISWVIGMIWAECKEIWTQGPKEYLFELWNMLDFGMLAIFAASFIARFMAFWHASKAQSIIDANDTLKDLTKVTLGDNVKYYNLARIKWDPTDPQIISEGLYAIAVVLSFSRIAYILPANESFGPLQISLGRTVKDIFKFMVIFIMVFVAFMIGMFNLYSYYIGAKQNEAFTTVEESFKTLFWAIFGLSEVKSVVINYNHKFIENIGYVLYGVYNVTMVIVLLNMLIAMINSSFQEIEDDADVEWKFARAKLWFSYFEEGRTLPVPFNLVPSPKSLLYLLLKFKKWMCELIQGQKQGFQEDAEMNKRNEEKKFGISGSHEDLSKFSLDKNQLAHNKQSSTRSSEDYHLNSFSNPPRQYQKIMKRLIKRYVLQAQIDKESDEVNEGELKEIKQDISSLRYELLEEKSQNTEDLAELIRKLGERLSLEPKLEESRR

CN(C)C(CNC(=O)c1ccc2ccccc2n1)c1ccccc1 (stereo not given)
inactive: [2] | [3] | [4] | [5] | [6] | [7] | [8] | [9] | [11] | [12] | [13] | [14] | [15] | [16]
active: [1] 61% | [10] 54%

O=C(NCc1cccnc1)C1CCCN(Cc2cnn(-c3ccccc3)c2-n2cccc2)C1 (stereo not given)
inactive: [2] | [3] | [4] | [5] | [6] | [7] | [8] | [9] | [11] | [13] | [14] | [15] | [16]
active: [1] 83% | [10] 46% | [12] 16.2%

COc1cccc(C(=O)N(C)CC2CCN(CCc3cccc(C(F)(F)F)c3)CC2)c1
inactive: [3] | [4] | [5] | [6] | [7] | [8] | [9] | [11] | [12] | [13] | [14] | [15] | [16]
active: [1] 93% | [2] 77% | [10] 62.5%

Cc1cc(OCCCCn2ccnc2)cc(C)c1Cl
inactive: [2] | [3] | [4] | [5] | [6] | [7] | [8] | [9] | [11] | [13] | [14] | [15] | [16]
active: [1] 102% | [10] 50% | [12] 20.1%

Cc1ccc(C(=O)NNC(=S)NC(=O)c2ccc(Cl)cc2)cc1
active: [10] 29.5% | [12] 77.8%
inactive: [1] | [2] | [3] | [4] | [5] | [6] | [7] | [8] | [9] | [11] | [13] | [14] | [15] | [16]

O=C(Cn1c(-c2ccccc2)c[n+]2ccsc12)c1ccc(Br)cc1
inactive: [1] | [3] | [4] | [5] | [6] | [7] | [8] | [9] | [10] | [11] | [12] | [13] | [14] | [15] | [16]
active: [2] 77%

CCN1CCN(c2ccc(S(=O)(=O)N3CCCCC3)cc2NC(=O)C(C)Oc2ccc(F)cc2)CC1 (stereo not given)
inactive: [2] | [3] | [4] | [5] | [6] | [7] | [8] | [9] | [11] | [13] | [14] | [15] | [16]
active: [1] 185% | [10] 32.5% | [12] 9.95%

CN(C)C(CNC(=S)Nc1cccc(Cl)c1)c1ccccc1 (stereo not given)
active: [1] 255% | [2] 127%
inactive: [3] | [4] | [5] | [6] | [7] | [8] | [9] | [10] | [11] | [12] | [13] | [14] | [15] | [16]

Cc1ccc2[nH]c3c(=O)n(CCc4cnc[nH]4)cnc3c2c1
active: [1] 126% | [10] 27.5% | [12] 33.2%
inactive: [2] | [3] | [4] | [5] | [6] | [7] | [8] | [9] | [11] | [13] | [14] | [15] | [16]

Cc1csc2c(N3CCN(C(=S)Nc4ccc(F)cc4F)CC3)ncnc12
inactive: [2] | [3] | [4] | [5] | [6] | [7] | [8] | [9] | [10] | [11] | [13] | [14] | [15] | [16]
active: [1] 126% | [12] 40.5%

COC(=O)C1=C(C)N(Cc2ccccc2)C(=NCCc2ccccn2)N[C@H]1c1cccc(F)c1
inactive: [2] | [3] | [4] | [5] | [6] | [7] | [8] | [9] | [11] | [13] | [14] | [15] | [16]
active: [1] 109% | [10] 77% | [12] 44.2%

COc1ccc(-c2nn(-c3ccccc3)cc2CNCc2cccnc2)c(F)c1
active: [1] 224%
inactive: [2] | [3] | [4] | [5] | [6] | [7] | [8] | [9] | [10] | [11] | [12] | [13] | [14] | [15] | [16]

O=C(NCCc1ccccn1)C(F)(F)C(F)(F)C(F)(F)C(F)(F)C(F)(F)C(F)F
active: [1] 178% | [12] 46%
inactive: [2] | [3] | [4] | [5] | [6] | [7] | [8] | [9] | [10] | [11] | [13] | [14] | [15] | [16]

Cc1ccc(Sc2cc(C(=O)NCCN(C)C)c3ccccc3n2)cc1
active: [1] 91% | [12] 24.6%
inactive: [2] | [3] | [4] | [5] | [6] | [7] | [8] | [9] | [10] | [11] | [13] | [14] | [15] | [16]

Cc1cc(Br)ccc1OCCn1ccnc1
inactive: [1] | [2] | [3] | [4] | [5] | [6] | [7] | [8] | [9] | [11] | [13] | [14] | [15] | [16]
active: [10] 37.5% | [12] 11.7%
